# Results: the supplement of paper PMC13380429
# Unmarked numbers belong to inactive results.
# Test system: Vero E6 infected with SARS-CoV-2
# Test: inhibition of SARS-CoV-2 cytopathic effect; higher = more antiviral protection, active = above 15
# Settings: 1 nM; 48 h
row,Structure (SMILES),inhibition of SARS-CoV-2 cytopathic effect
1,CC1(N2CCC(n3c([C@@H]4CCCNC4)nc4ccccc43)CC2)CCCCCCC1,0.07%
2,CCCCNc1nc(N)c2[nH]c(=O)n(Cc3ccc(OCCN(C)C)nc3)c2n1,-1.79%
3,COc1ccc([C@@H]2CC(=O)c3c(O)cc(O[C@@H]4O[C@H](CO[C@@H]5O[C@@H](C)[C@H](O)[C@@H](O)[C@H]5O)[C@@H](O)[C@H](O)[C@H]4O)cc3O2)cc1O [hesperidin],1.23%
4,O=C(CSc1nc2c(c(=O)n1-c1ccccc1)SCC2)Nc1ccc(-c2ccccc2)cn1,2.66%
5,CCC/C=C1\OC(=O)C2=C1CCC=C2 [ligustilide],8.3%
6,C#CCN1C(C)=C(C(=O)OC)C(c2cccc([N+](=O)[O-])c2)C(C(=O)OCC)=C1C (centres undefined),0.91%
7,O=C(O)c1cc(-c2ccc(F)cc2F)ccc1O [diflunisal],1.75%
8,CCO[C@H]1O[C@@H]2O[C@@]3(C)CC[C@H]4[C@H](C)CC[C@@H]([C@H]1C)[C@@]24OO3 [artemotil],-0.58%
9,CC(C)(C)c1ccc2cc(C#N)c(C#N)cc2c1,0.02%
10,CCOC(=O)c1cc(C#N)c(N2CCC(C(=O)NS(=O)(=O)Cc3ccccc3)CC2)nc1C,3.08%
11,O=C(c1cn(Cc2cncn2Cc2ccc(Br)cc2)cc1-c1cccc2ccccc12)N1CCOCC1,-2.2%
12,c1ccc(Oc2nc(NC3CCCCC3)c3[nH]cnc3n2)cc1,0.79%
13,CC(C)(C)Sc1c(CC(C)(C)C(=O)O)n(Cc2ccc(Cl)cc2)c2ccc(OCc3ccc4ccccc4n3)cc12 [quiflapon],1.81%
14,COc1cc(NC(=O)c2ccc(-c3ccc(Cl)cc3)o2)cc(OC)c1,1.92%
15,O=C(O)C1=CCCN(CCOC(c2ccc(C(F)(F)F)cc2)c2ccc(C(F)(F)F)cc2)C1,0.02%
16,Oc1cc(O)c(Cl)cn1 [gimeracil],-0.94%
17,Cc1nc2c(O)cccc2c(=O)[nH]1,2.07%
18,CC(C)SC(=N)N [S-isopropylisothiourea],1.63%
19,CC(=O)Oc1ccccc1C(=O)Nc1ncc([N+](=O)[O-])s1 [nitazoxanide],4.76%
20,C[C@]12C=CC(=O)C=C1CC[C@@H]1[C@@H]2[C@@H](O)C[C@@]2(C)[C@H]1CC[C@]2(O)C(=O)COP(=O)(O)O [prednisolone-sodium-phosphate],-6.31%

row,Structure (SMILES),inhibition of SARS-CoV-2 cytopathic effect
1,N#Cc1c(N)nc(SCC(N)=O)c(C#N)c1-c1ccc(OCC2CC2)cc1,4.36%
2,Cc1cncc(CN2CCC(=C3c4ccc(Cl)cc4CCc4cccnc43)CC2)c1 [rupatadine],-0.79%
3,CC(=O)N(OCc1ccccc1)[C@@H]1c2cc(C#N)ccc2OC(C)(C)[C@H]1O,-4.41%
4,CCCCN(CCCC)CCC(O)c1cc2c(Cl)cc(Cl)cc2c2cc(C(F)(F)F)ccc12 (centres undefined) [halofantrine],-1.32%
5,NC(N)=O [urea],-3.97%
6,Cc1cc(C)nc(NS(=O)(=O)c2ccc(NC(=S)NC(=O)COc3ccc(Br)cc3Cl)cc2)n1,-1.5%
7,NC1CCN(c2c(F)cc3c(=O)c(C(=O)O)cn(C4CC4)c3c2Cl)C1 (centres undefined) [clinafloxacin],2.47%
8,N.N.[Cl][Pt][Cl] [cisplatin],1.16%
9,Cc1ccnc(NC(=O)C(C)c2cccc(C(=O)c3ccccc3)c2)c1 (centres undefined) [piketoprofen],0.01%
10,COc1ccc2c(c1)c(CC(=O)O)c(C)n2C(=O)c1ccc(Cl)cc1 [indomethacin],-1.21%
11,c1cc(CN2CCCNCCNCCCNCC2)ccc1CN1CCCNCCNCCCNCC1 [plerixafor],-2.23%
12,Nc1ccc(S(=O)(=O)Nc2cnc3ccccc3n2)cc1 [sulfaquinoxaline],-0.58%
13,O=C1CC[C@@]2(O)[C@H]3Cc4ccc(O)c5c4[C@@]2(CCN3CC2CC2)[C@H]1O5,4.81%
14,COc1ccc(OC)c(CN(C(C)=O)c2cc(F)ccc2Oc2ccccc2)c1,1.17%
15,Cn1cncc1[C@@](N)(c1ccc(Cl)cc1)c1ccc2c(c1)c(-c1cccc(Cl)c1)cc(=O)n2C [tipifarnib],0.24%
16,CCCCCCCCCCCCCCOc1ccc(C(=O)O)o1,-3.57%
17,C=C1C(=O)O[C@@H]2/C=C(\C)CC/C=C(\C)CC[C@@H]12 [costunolide],-0.97%
18,CC(C)Cn1cnc2c1c(=O)n(C)c(=O)n2C [isbufylline],-1.81%
19,C[N+](C)(C)[C@@H](Cc1c[nH]c(=S)[nH]1)C(=O)O [L-ergothioneine],1.26%
